A selection: hits, their analogues and other compounds. The true share with any hit is near 21%.
CYP2C19 activ = increases human CYP2C19 enzyme activity; recombinant CYP2C19, luciferin-H EGE luminescence; stronger effect = higher value; 0 = fully inhibited enzyme, 1 = untreated enzyme; P33261; AID 1025; 96,000 tested, under 10 active; activation factor at 5 µM;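 active means activation factor of at least 2 at 5 µM in the primary screen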
Target sequence (P33261 whole entry, looked up): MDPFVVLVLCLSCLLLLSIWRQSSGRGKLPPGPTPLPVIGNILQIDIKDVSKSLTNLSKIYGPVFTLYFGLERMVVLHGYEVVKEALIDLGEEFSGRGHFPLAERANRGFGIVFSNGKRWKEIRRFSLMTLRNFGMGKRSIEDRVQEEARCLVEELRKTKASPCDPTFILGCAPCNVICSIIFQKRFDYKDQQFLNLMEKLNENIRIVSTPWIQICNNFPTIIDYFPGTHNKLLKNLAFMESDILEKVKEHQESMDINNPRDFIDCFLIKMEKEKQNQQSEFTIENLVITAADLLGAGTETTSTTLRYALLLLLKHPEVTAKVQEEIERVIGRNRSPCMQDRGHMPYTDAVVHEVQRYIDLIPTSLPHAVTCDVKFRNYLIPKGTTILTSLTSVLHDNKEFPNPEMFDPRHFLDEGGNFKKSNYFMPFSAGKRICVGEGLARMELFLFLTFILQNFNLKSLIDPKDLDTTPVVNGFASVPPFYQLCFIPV
CYP2C19 inhib = blocks human cytochrome P450 2C19 | inhibition, % at 5 µM | CYP2C19 Supersomes, luciferin-H EGE luminescence, 30 min | AID 778 | 21% of 96,000 active | P33261;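 active means CYP2C19 inhibition above a set limit at 5 µM in the primary screen, cut at about 50% in these data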
MRP reversal = reverses drug resistance mediated by MRP. differential viability (reversal), % at 10 µM. H69AR cells + 2 uM doxorubicin, CellTiter-Glo, 72 h. AID 602. 0.04% of 85,000 active;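 active means viability drop by adding the cancer drug above about 55%, with treated viability meeting a 40% cutoff, limit read from the data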;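 further: larger differential means the compound sensitizes cells more to doxorubicin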
CYP2C9 inh = blocks human cytochrome P450 2C9; CYP2C9 Supersomes, luciferin-H conversion, luminescence; 20% of 96,000 active; inhibition, % at 5 µM;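 active means blocking of liver enzyme CYP2C9 beyond about 50% at 5 µM, limit read from the data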
CYP2C9 act = increases human cytochrome P450 2C9 activity | recombinant CYP2C9, luciferin-H conversion, luminescence; stronger effect = higher value; factor 1 = untreated enzyme, 0 = blocked | 1.4% of 96,000 active | activation factor at 5 µM | P11712;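 active means activation factor of 2 or more for CYP2C9 at a 5 µM dose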
MRP-1 activ = activators of MRP-1. H69AR cells + doxorubicin, viability rescue, CellTiter-Glo. AID 799. viability increase, % at 10 µM. 0.61% of 140,000 active;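 active means viability gain under doxorubicin at or above a set limit, the compound median plus 3 SD, cut at about 4.7% in these data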;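 further: MRP-1 overexpressing cells given doxorubicin 25 µM after compound pretreatment; 18-22 h compound pretreatment then 72 h with doxorubicin before readout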
Each line names hits and unclear results; the compound was inactive in the other large screens.

Cc1cc(C(=O)CSc2n[nH]c(N)n2)c(C)n1-c1cc(F)ccc1F	CYP2C19 inhib 76, CYP2C9 inh 54
CCOc1ccccc1CNS(=O)(=O)c1ccc2c(c1)oc(=O)n2C	CYP2C19 inhib 78, CYP2C9 act 2.3
CCOC(=O)c1c(C)[nH]sc1=S	none (no result: MRP reversal)
CC(=O)CCCCn1c(=O)c2c(ncn2C)n(C)c1=O	CYP2C9 inh 51.2
COc1ccc(CCNC(=O)CSc2nc(-c3ccco3)cc(C(F)(F)F)n2)cc1	CYP2C19 inhib 57.9, CYP2C9 inh 68.9
COc1ccc(CNC(=O)Cn2nc(Cc3cccnc3)c3ccccc3c2=O)cc1	CYP2C9 inh 76
COc1ccc(NC(=O)c2[nH]c(C)c(C(C)=O)c2C)cc1Cl	none
Cc1ccc(-c2csc(N(CCCN3CCOCC3)C(=O)c3ccco3)n2)cc1	CYP2C19 inhib 87, CYP2C9 inh 92 (no result: MRP reversal)
O=C(NCCOc1ccccc1)c1n[nH]c(=O)c2ccccc12	none
O=C(NCc1ccc2c(c1)OCO2)c1ccc(=O)[nH]c1	none
Cc1cc(C)nc(SCc2nnc(SCc3ccccc3Cl)o2)n1	CYP2C19 inhib 78
O=C1COc2ccc(C(=O)NCc3ccco3)cc2N1	none
CSC1=NCCN1C(=O)c1ccc(Br)o1	none
COc1cc(OC)cc(-n2nnnc2SCC(=O)NCc2ccc3c(c2)OCO3)c1	CYP2C19 inhib 53
Cn1c(-n2c(CCCN3C(=O)c4ccccc4C3=O)nc3ccccc3c2=O)nc2ccccc21	CYP2C9 inh 64
Cn1c(/C=N/n2cnnc2)nc2ccccc21	none
c1ccc(OCCOc2ncnc3ccccc23)cc1	CYP2C19 inhib 60
OC1(c2ccc3ccccc3c2)CCN(Cc2ccccc2)C1 (stereo unspecified)	CYP2C19 inhib 80
O=C(OCc1ccc(Cl)c(Cl)c1)c1cnccn1	CYP2C19 inhib 61
COc1ccc(CNCC(O)(c2ccccc2)c2ccc(Cl)cc2)cc1 (stereo unspecified)	CYP2C19 inhib 81.8, CYP2C9 inh 57.6 (no result: MRP reversal)
CCOC(=O)c1ccc(/C=C2/C=C(c3ccccc3)N(c3ccc(Cl)c(C(=O)O)c3)C2=O)cc1	none (no result: CYP2C19 activ, CYP2C19 inhib, MRP reversal, CYP2C9 inh, CYP2C9 act)
CSc1nnc(-c2cc(C)on2)n1-c1ccccc1	none (no result: CYP2C19 activ, CYP2C19 inhib, MRP reversal, CYP2C9 inh, CYP2C9 act)
O=C1C=C(NCc2ccncc2)CC(c2ccccc2)C1 (stereo unspecified)	CYP2C19 inhib 96
O=C(c1ccccc1C(=O)N1CCN(c2ccccc2F)CC1)N1CCN(c2ccccc2F)CC1	CYP2C19 inhib 70, CYP2C9 inh 89
Brc1ccc(-c2nc3ncccn3c2Nc2ccc3c(c2)OCCO3)o1	CYP2C9 inh 58
CCc1ccccc1S(=O)(=O)Cc1ccc(C(=O)N2CCN(c3ccccn3)CC2)o1	none
CCOC(=O)c1cc(C#N)c(SCc2cccc3ccccc23)nc1C	none
Cn1cccc1Cc1nnc(SCC(=O)Nc2ccc3c(c2)OCO3)n1-c1ccc(F)cc1	none
CC(C)(C)OC(=O)N[C@@H](Cc1ccccc1)c1nnc(SCC(=O)O)o1	CYP2C9 inh 56
Cc1ccc(-c2nc3ncccc3o2)cc1NC(=O)c1cc2ccccc2o1	none
C=CCN(C(=O)COc1ccccc1)c1nnc(-c2ccncc2)s1	CYP2C19 inhib 87.2, CYP2C9 inh 51.5
COc1ccc(-n2c(=O)c3ccccc3c3ccccc3c2=O)cc1	none (no result: CYP2C19 activ, CYP2C19 inhib, MRP reversal, CYP2C9 inh, CYP2C9 act)
O=C(NCc1ccccc1)C12CC3CC(CC(C3)C1)C2	none
CCN(CC(O)COc1ccc(OCC(O)CN(CC)C2CCCCC2)cc1)C1CCCCC1 (stereo unspecified)	none (no result: CYP2C19 activ, CYP2C19 inhib, CYP2C9 inh, CYP2C9 act)
CCC1Oc2ccc(C)cc2N(CC(=O)NCc2cccc(OC)c2)C1=O (stereo unspecified)	CYP2C19 inhib 94
CCOC(=O)Cn1nnnc1C(CC)N(Cc1cc2c(C)cc(C)cc2[nH]c1=O)C1CCCC1 (stereo unspecified)	none (no result: MRP-1 activ)
Cc1ccc(NC(=O)CN2C(=O)NC(C)(c3ccc(Cl)cc3)C2=O)cc1S(=O)(=O)N1CCOCC1 (stereo unspecified)	none (no result: CYP2C19 activ, CYP2C19 inhib, MRP reversal, CYP2C9 inh, CYP2C9 act)
CCOC(=O)c1c(NS(C)(=O)=O)sc2c1CCC(C)C2 (stereo unspecified)	CYP2C9 inh 57
C[C@H](N)c1nnc(SCc2c(Cl)cccc2Cl)o1	CYP2C19 inhib 99, CYP2C9 inh 58
CC(C)NC(=O)COC(=O)c1ccc(Oc2ccccc2)cc1	none (no result: MRP reversal)
CCOC(=O)C1=C(C)NC(=O)NC1c1cc(Br)c(O)c(OC)c1 (stereo unspecified)	CYP2C9 inh 64
O=c1[nH]c(=O)n(CCO)c2nnn(Cc3ccccc3)c12	none
O=C(Nn1cnnc1)c1cc2c(s1)CCCCC2	CYP2C19 inhib 72
CN1CCN(C(c2cccc(C(F)(F)F)c2)c2nnnn2C(C)(C)C)CC1 (stereo unspecified)	none
CC(NC(=O)CCCCCN1C(=O)c2ccccc2C1=O)c1ccc2c(c1)CCCC2 (stereo unspecified)	CYP2C9 inh 92 (no result: MRP reversal)
N#Cc1c(NC(=O)CSc2nnc(-c3ccncc3)n2CC2CCCO2)sc2c1CCCC2 (stereo unspecified)	CYP2C19 inhib 69, CYP2C9 inh 87 (no result: MRP reversal)
N#Cc1cn(Cc2ccccc2)c2ccccc12	CYP2C19 inhib 91, CYP2C9 inh 84
O=C(Cn1cnc2c(oc3ccccc32)c1=O)c1ccccc1	none
CCCCN(CC)C(=O)Cc1c(C(=O)O)[nH]c2ccc(Cl)cc12	CYP2C19 inhib 96, CYP2C9 inh 95
N#CC1=C(N)Oc2n[nH]c(-c3cccs3)c2C1c1cccnc1 (stereo unspecified)	CYP2C19 inhib 70, CYP2C9 inh 69
CCOC(=O)Cn1c(-c2nonc2NC(=O)c2ccccc2F)nc2ccccc21	CYP2C9 inh 92.3
Cc1ccc2[nH]c(C(=O)O)c(NC(=O)CN3CCN(c4cccc(C)c4C)CC3)c2c1	CYP2C9 inh 83
Cc1onc(-c2ccccc2)c1C(=O)NC(=S)Nc1sc2c(c1C#N)CCCC2	none (no result: CYP2C19 activ, CYP2C19 inhib, MRP reversal, CYP2C9 inh, CYP2C9 act)
COc1ccc(C(C(=O)NC2CCCCC2)N(C(=O)c2sc(C)nc2C)c2ccccc2C)cc1 (stereo unspecified)	none (no result: MRP reversal)
CSc1nc(C)cc(OCNC(=O)c2cccs2)n1	none
CC12CCC(C(=O)N3CCN(Cc4ccccc4)CC3)(OC1=O)C2(C)C (stereo unspecified)	CYP2C19 inhib 71.5, CYP2C9 inh 67.4
Cc1cc(C)nc(SCc2nnc(SCC(=O)N3CCCc4ccccc43)n2C)n1	none
COc1ccccc1-n1c(C)nc(=O)c(-c2ccccc2)c1C	CYP2C19 inhib 78
CC1CCN(Cc2c(C#N)c3ccccc3n2C)CC1	CYP2C19 inhib 81
CCOC(=O)c1cc(C#N)c(SCC(=O)c2cc(C#N)c(SC)nc2C)nc1C	CYP2C9 inh 99 (no result: MRP-1 activ)
CCOC(=O)CNC(=O)Nc1cc(C(C)(C)C)nn1-c1ccccc1	none

Source: PubChem (several laboratories)
